Inconclusive results are not listed. Activity calls are given as the source filed them. Calls follow the shape of the dose curve; as a rule, active = well fitted curve in the direction sought with a large enough effect; inconclusive = small, poorly fitted or top-dose-only effect, or another doubt; inactive = no such curve, though single readings can be large; an effect the other way counts as inactive or inconclusive.
What was measured:
[1] = target: Cellular tumor antigen p53 (Homo sapiens) (UniProt P04637); assay: Primary qHTS for small molecule compounds that upregulate eGFP-tagged delta133p53alpha (in N-terminal) cells. (AID 2060322); settings: NCI-H358 eGFP-delta133p53alpha fluorescence, 24 h; activation: hits give high values;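 also: 0% = DMSO vehicle and 100% = reference activator; nearly all actives have a fitted effect of over 75% in size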
Sequence of Cellular tumor antigen p53 (Homo sapiens) (P04637 whole entry, looked up): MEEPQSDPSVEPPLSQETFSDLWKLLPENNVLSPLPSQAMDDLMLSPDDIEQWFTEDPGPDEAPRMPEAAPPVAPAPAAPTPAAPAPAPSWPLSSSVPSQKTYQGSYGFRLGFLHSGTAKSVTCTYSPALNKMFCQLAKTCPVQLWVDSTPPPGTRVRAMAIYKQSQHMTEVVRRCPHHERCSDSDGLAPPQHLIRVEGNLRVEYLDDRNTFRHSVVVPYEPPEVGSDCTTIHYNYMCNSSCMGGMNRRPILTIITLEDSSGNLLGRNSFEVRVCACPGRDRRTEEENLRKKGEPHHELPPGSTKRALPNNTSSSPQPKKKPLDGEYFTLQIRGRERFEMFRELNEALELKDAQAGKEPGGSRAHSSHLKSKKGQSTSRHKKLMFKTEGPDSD
In short: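 NCI-H358 cells pre-induced 24 h with 10 ng/ml doxycycline to express N-terminal eGFP-delta133p53alpha, then dosed 24 h at 37C without doxycycline; fixed, Hoechst-stained, GFP intensity by laser scanning cytometry, normalized to DMSO (0%) and 57.5 uM 5-azacytidine (100%).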

[2] = target: Aldehyde dehydrogenase, mitochondrial (Homo sapiens) (UniProt P05091); assay: qHTS for Inhibitors of the Aldehyde Dehydrogenase Family (ALDH2) Primary screen (AID 2061308); settings: ALDH2 enzyme inhibition qHTS, 1536-well; series mostly up to 56 µM;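 also: plate controls were vehicle for no effect and reference inhibitor for full effect; nearly all actives have a fitted effect of over 55% in size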
[3] = target: Retinaldehyde dehydrogenase 3 (Homo sapiens) (UniProt P47895); assay: qHTS for Inhibitors of the Aldehyde Dehydrogenase Family (ALDH1A3) Primary screen (AID 2061315); settings: ALDH inhibition qHTS; series mostly up to 56 µM;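 also: plate controls were DMSO vehicle for no effect and reference inhibitor for full effect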

CC(=O)/C=C/C1C(C)CC(O[C@@H]2O[C@H](CO)[C@@H](O)[C@H](O)[C@H]2O)CC1(C)C (stereo partly drawn)
inactive: activation [1] -0.893% | Potency [2] | Potency [3]

C=C1CCCC2(C)CC3(OC)OC(=O)C(C)=C3CC12 (stereo not drawn)
inactive: activation [1] 16.1% | Potency [2] | Potency [3]

O=C(Nc1nnc(-c2ccc3c(c2)OCCO3)o1)C1CCCCC1
inactive: activation [1] -8.33% | Potency [2] | Potency [3]

CC(C)C1CCC(CO)=CC1/C=C(\CO)C(=O)OCC1(O)CCC(C(C)C)C2C=C(C(=O)O)COC(=O)C21 (stereo not drawn)
inactive: activation [1] 9.16% | Potency [2] | Potency [3]

CC(C)c1ccc2c(c1)[C@H](O)CC1[C@@](C)(C(=O)O)CCC[C@]21C (stereo partly drawn)
inactive: activation [1] -4.46% | Potency [2] | Potency [3]

CCC(C)C(=O)O[C@H]1CCC=C2C=C[C@H](C)[C@H](CC[C@@H](O)C[C@@H](O)CC(=O)O)[C@H]21 (stereo partly drawn)
inactive: activation [1] -32.8% | Potency [2] | Potency [3]

CC(=O)/C=C/[C@H]1[C@](C)(O)[C@@H](O)[C@H](OC(C)=O)C2C(C)(C)CCC[C@@]21C (stereo partly drawn)
inactive: activation [1] -2.68% | Potency [2] | Potency [3]

COC(=O)C(CC1(O)c2ccccc2N2C(=O)C(CC(C)C)NC21)n1cnc2ccccc2c1=O (stereo not drawn)
inactive: activation [1] -1.53% | Potency [2] | Potency [3]

O=C(O)Cc1cc(I)c(Oc2ccc(O)c(I)c2)c(I)c1
inactive: activation [1] 2.39% | Potency [2] | Potency [3]

CC1(O)CCC2C(C3C1CCC3(C)O)C2(C)C (stereo not drawn)
inactive: activation [1] -1.79% | Potency [2] | Potency [3]

Cc1ccc2c(c1)C=Cc1cc(C)ccc1C2c1cn(Cc2ccc(C(=O)Nc3nn[nH]n3)o2)c(=O)[nH]c1=S
inactive: activation [1] -8.33% | Potency [2] | Potency [3]

Reference: PubChem BioAssay (NCATS)
